Most compounds without a hit are left out; they make up all but 4.7% or so of the library.
D1 ag: human D1 receptor agonism; P21728; HEK293 T-REx D1 cells, calcium flux, agonist mode; activation, % at 2 µM; actives 1% (n = 360,000); AID 504660
Target sequence (P21728 whole entry, looked up): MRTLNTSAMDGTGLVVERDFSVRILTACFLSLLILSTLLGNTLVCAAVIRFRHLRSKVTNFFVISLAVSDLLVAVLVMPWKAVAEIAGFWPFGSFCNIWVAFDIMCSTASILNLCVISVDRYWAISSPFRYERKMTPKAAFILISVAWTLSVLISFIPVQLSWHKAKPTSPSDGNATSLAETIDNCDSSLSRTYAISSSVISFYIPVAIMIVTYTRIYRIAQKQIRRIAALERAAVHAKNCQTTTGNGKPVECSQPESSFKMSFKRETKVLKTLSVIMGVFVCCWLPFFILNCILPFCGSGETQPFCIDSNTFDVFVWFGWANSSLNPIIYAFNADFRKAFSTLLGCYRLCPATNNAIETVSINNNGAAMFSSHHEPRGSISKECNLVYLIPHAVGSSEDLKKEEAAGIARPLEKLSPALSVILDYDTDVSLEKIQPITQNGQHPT
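Agonism was scored from calcium flux recorded over 180 s (1 read/s) after pintool compound addition, following a 10-cycle baseline. Cells were inducible force-coupled HEK293 TREx D1, plated overnight at 30 C and loaded with no-wash calcium dye.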
TRHR ag: TRH receptor (human) agonism; P34981; TRHR cells, calcium flux fluo-8, FDSS agonist mode; activation, % at 2 µM; actives 0.18% (n = 360,000)
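Steps: seed TRHR cells overnight; add fluo-8 no-wash Ca dye, RT 30 min–1.5 h; record 10 s baseline; pin-transfer compounds; monitor fluorescence 1 cycle/s for the agonist window. Calcium increases flag candidate agonists.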
D1 potentiator: human D1 dopamine receptor positive modulation; AID 504651; potentiation, % at 10 µM; actives 0.036% (n = 360,000); HEK293 TREx D1 cells, calcium flux, dopamine EC20 potentiation; P21728; in the data active = potentiation above about 30%
TRHR enhancer: allosteric enhancers of human TRH receptor; P34981; TRHR cells, fluo-8 calcium fluorescence, EC20 TRH enhancement; enhancement, % at 2 µM; actives 0.66% (n = 360,000); AID 493056; in the data active = enhancement above about 30%
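Enhancer read-out: after compound pinning and an initial kinetic agonist-mode read, an EC20 of TRH (10 nM final) was injected and fluo-8 calcium signal (Ex 480/Em 530) followed at 1 s/cycle for 100 cycles in TRHR-expressing cells.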
D1 antagonist: antagonists of human D1 dopamine receptor. P21728. HEK293 TREx D1 cells, calcium flux, dopamine EC80; active compounds read low. activity change, negative = inhibition, % at 10 µM. actives 3.2% (n = 360,000). AID 504652; in the data active = activity change below about -30%
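After overnight tetracycline induction at 30 C, force-coupled D1 HEK293 cells took up a no-wash calcium dye at room temperature. Compounds were added and monitored 180 s, and the response to EC80 dopamine was then recorded.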
A number is an active result; n = inactive; x = not tested or not shown; ! = not active in a repeat. Rule as the data show it, unless noted: active = activation above about 30%; inactive = the rest.

SMILES | D1 ag | TRHR ag | D1 potentiator | TRHR enhancer | D1 antagonist
CCCCCc1ccc(OCCOCCn2c[n+](C)c3ccccc32)c(CCCCC)c1 | 129 | n | n | n | n
CCOc1ccc(CNS(=O)(=O)c2cc(CN3C(=O)c4cccnc4C3=O)ccc2OC)cc1 | n | n | n | n | -54
CC(CCc1ccccc1)NC(=O)CSc1n[nH]c(-c2ccccc2)n1 (configuration not stated) | n | n | n | n | n
C=C1CC2C(CCC3(C)C2CCC3(O)C(C)=O)C2(C)CCC(=O)C=C12 (configuration not stated) | n | n | n | n | -51.4
CCC(C)c1ccc(NC(=O)COC(=O)CCNC(=O)c2ccco2)cc1 (configuration not stated) | n | n | n | n | n
CSc1ccc(/C=N/NC(=O)CN2CCN(Cc3ccc(Cl)cc3)CC2)cc1 | 38 | n | n | n | n
Cc1nnc(-c2ccccc2)c(=O)n1/N=C/c1c(O)ccc2ccccc12 | 113 | n | n | n | n
O=C(C1CCN(S(=O)(=O)c2ccccc2)CC1)N1CCc2ccccc21 | 332.6 | 247.1 | n | 59.7 | n
O=C(Cn1c(=O)n(Cc2nc(-c3ccccc3)no2)c(=O)c2ccccc21)Nc1cccc(C(F)(F)F)c1 | n | n | n | n | n
CCOc1ccc(N2CC(NC(=O)C3CCCCC3)CC2=O)cc1 (configuration not stated) | n | n | n | n | x
CCSC1=N/C(=C\c2ccccc2)C(=O)N1c1ccc(OC)cc1 | n | n | n | n | n
CCCCN(CC)S(=O)(=O)c1ccc(C(=O)Nc2nnc(-c3cccs3)o2)cc1 | 40 | n | n | n | n
CCOc1ccccc1NC(=O)CN1C(=O)COc2ccc(S(=O)(=O)N3CCCCC3)cc21 | n | n | n | n | n
CCCCC(CC)COC(=O)CCCCC(=O)OCC(CC)CCCC (configuration not stated) | n | n | n | n | x
COc1ccc(COc2ccccc2C(=O)NCc2ccccc2)cc1F | n | n | n | n | -36.9
O=C(/C=C/c1ccccc1)NC1CC2CCCC(C1)N2Cc1ccccc1 (configuration not stated) | n | n | n | n | -96
Cc1ccc(NC(=O)C(=O)c2cc(C)n(-c3ccc(F)cc3)c2C)cc1C | n | n | n | n | n
O=C(COc1ccc(Br)cc1)Nc1cccc2cccnc12 | n | n | n | n | n
Cc1ccc(N(C)C(=O)Cn2cnc3onc(-c4ccc(F)cc4)c3c2=O)cc1C | n | n | n | n | n
COc1cc2ccccc2cc1C(=O)Nc1ccc2oc(-c3ccccc3)nc2c1 | n | n | n | n | n
COc1ccc(Cn2ccc3nc(C)c(C(=O)N4CCN(c5ccc(OC)cc5)CC4)cc3c2=O)cc1 | n | n | n | n | n
CC(C(=O)N1CCOCC1)c1ccccc1 (configuration not stated) | n | n | n | n | n
CCC(=O)Nc1nc2n(n1)C(c1ccc(OC)cc1)C=C(c1ccccc1)N2 (configuration not stated) | 69 | n | n | n | n
CCc1ccc(NC(=O)CSc2nc3ccsc3c(=O)n2C(C)CC)cc1 (configuration not stated) | n | n | n | n | n
Cc1ccccc1C(=O)Nc1ccc2c(c1)CCCN2C(=O)c1cccs1 | n | n | n | n | -37.4!
SMILES | D1 ag | TRHR ag | D1 potentiator | TRHR enhancer | D1 antagonist
OC(CNCc1ccncc1)c1ccccc1 (configuration not stated) | n | n | n | n | n
N=C1SC(c2ccccc2)C(=O)N1c1ncc(Cc2ccccc2Cl)s1 (configuration not stated) | n | n | n | n | -43
Cc1ccc(S(=O)(=O)c2cn(CC(=O)Nc3ccc4c(c3)OCO4)c3ccc(F)cc3c2=O)cc1 | n | n | n | n | n
COc1ccc2c(c1OC)C(=O)N1c3ccccc3COC21 (configuration not stated) | n | n | n | n | n
Cc1cccc(C(=O)NNC(=O)c2c(-c3ccccc3Cl)noc2C)c1O | n | n | n | 31 | n
COc1cc2ccccc2cc1C(=O)N(CCN(C)C)c1nc2c(F)cc(F)cc2s1 | n | n | n | n | -36
Cn1c(-c2nonc2N)nc2ccccc21 | n | n | n | n | n

Assay outcomes (PubChem BioAssay)
